Assay outcomes from PubChem.
AmpC no deterg = inhibitors of E. coli AmpC beta-lactamase without detergent; P00811; AmpC nitrocefin hydrolysis, absorbance 480 nm, 0.0001% Triton; Potency, µM (titrated, usually from 57.1 µM), inactives show at the top dose activity change, negative = inhibition, most hits filed as inhibitors; hit rate 0.52% among 330,000; AID 485341;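 also: potency is read from the fitted curve at half-maximal effect; plate controls were no compound for no effect and no enzyme for full effect; nearly all actives have a fitted effect of over 20% in size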
Target sequence (P00811 whole entry, looked up): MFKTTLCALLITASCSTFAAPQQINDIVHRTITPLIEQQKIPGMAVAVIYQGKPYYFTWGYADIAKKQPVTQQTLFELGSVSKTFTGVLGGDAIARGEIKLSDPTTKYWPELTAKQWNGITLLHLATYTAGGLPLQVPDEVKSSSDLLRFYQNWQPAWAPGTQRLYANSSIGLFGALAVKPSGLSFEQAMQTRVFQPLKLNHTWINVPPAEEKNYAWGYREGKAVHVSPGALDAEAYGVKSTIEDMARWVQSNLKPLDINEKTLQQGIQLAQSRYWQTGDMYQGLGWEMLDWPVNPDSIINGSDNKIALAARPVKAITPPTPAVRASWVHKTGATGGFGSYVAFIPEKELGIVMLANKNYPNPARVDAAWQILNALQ
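AmpC (5.3 nM in the dispensed reagent) in 20 mM phosphate pH 7.0 with 0.01% (detergent screen) or 0.0001% Triton X-100 was preincubated with compounds for 15 min at room temperature. Nitrocefin was then added from an 800 uM solution, and hydrolysis was followed at 480 nm.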
AMA1-RON2 inh = inhibitors of Plasmodium falciparum AMA1-RON2 interaction | AlphaScreen AMA1-biotinylated RON2 peptide binding | hit rate 0.2% among 360,000 | Potency, µM (doses to about 58.2 µM), for the others: top-dose activity change, negative = inhibition, hits mostly inhibitors;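 also: potency is read from the fitted curve at half-maximal effect; 0% = vehicle wells and -100% = peptide control; nearly all actives have a fitted effect of over 45% in size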
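AMA1 (3D7) with his tag at 25 nM final met compounds first, then biotinylated RON2 peptide at 25 nM; detection used donor plus acceptor beads, 10 µg/mL apiece, read by AlphaScreen after 30 min at room temperature.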
NS1 inh = blocks influenza NS1 protein function; Potency, µM (doses to about 46.1 µM), for the others: at the highest dose activity, positive = more growth; hit rate 0.4% among 270,000; AID 2326; calls by dose curve; also: potency is read from the fitted curve at half-maximal effect; actives are rising curves; nearly all actives have a fitted effect of over 50% in size
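Recovery from NS1-induced slow growth read by OD600 in budding yeast switched to galactose assay medium (pH 6.0, -URA) at 1:100 dilution. Compound 23 nl per well; the matching strain lacking NS1 serves as control.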
AmpC detergent = inhibitors of E. coli AmpC beta-lactamase with detergent; AmpC hydrolysis of nitrocefin, absorbance 480 nm, 0.01% Triton; Potency, µM (series often up to 114 µM), without a hit: top-dose activity change, negative = inhibition, hits mostly inhibitors; hit rate 0.041% among 370,000; AID 485294;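 also: potency is read from the fitted curve at half-maximal effect; 0% = no-compound wells and -100% = no-enzyme wells; nearly all actives have a fitted effect of over 25% in size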
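AmpC (5.3 nM in the dispensed reagent) in 20 mM phosphate pH 7.0 with 0.01% (detergent screen) or 0.0001% Triton X-100 was preincubated with compounds for 15 min at room temperature. Nitrocefin was then added from an 800 uM solution, and hydrolysis was followed at 480 nm.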
Flu NS1 inh = validation of influenza NS1 protein function inhibitors | shares compounds with NS1 inh | influenza NS1 function cell assay, 15-point titration | activity change, negative = inhibition, % at 32.9 µM | 1,400 tested, under 10 active | AID 492980; calls by dose curve; also: 0% is about no effect
Numbers without * were called inactive; ? = inconclusive; nt = no result shown. Compounds with a hit are over-represented: about 0.86% of the library has one in this group of screens. Unless noted, calls follow the shape of the dose curve; as a rule, active = well fitted curve in the direction sought with a large enough effect; inconclusive = small, poorly fitted or top-dose-only effect, or another doubt; inactive = no such curve, though single readings can be large; an effect the other way counts as inactive or inconclusive.

SMILES | AmpC no deterg | AMA1-RON2 inh | NS1 inh | AmpC detergent | Flu NS1 inh
Cc1ccc(-c2csc(NC(=O)c3cccc([N+](=O)[O-])c3)n2)cc1 | -15% | 10% | 5µM* | -5% | 1
Cc1ccc(Nc2nc3ccccc3nc2Nc2c(C)n(C)n(-c3ccccc3)c2=O)cc1 | -49% | 0% | 11% | ? | nt
O=C(Cn1cnc2scc(-c3ccc(Cl)cc3)c2c1=O)N1CCOCC1 | 43% | 0% | ? | -6% | -16
Cc1cc(C(=O)OCC(=O)NC2CCCC2)c2ccccc2n1 | -22% | 8% | nt | -8% | nt
CCc1ccc2c(c1)C(c1ccc(N3CCOCC3)cc1)=NNC(c1ccncc1)=N2 | 158% | 0% | 1% | -11% | nt
CCCCCCN(C(=O)CCCCCN1C(=O)NC(c2ccc(C(C)(C)C)cc2)C(C(=O)OCc2ccccc2)=C1C)C(C(=O)NCCCC)c1ccc(OCC(=O)OC)c(C(=O)OC)c1 (stereo not given) | 72% | nt | 8.9µM* | -4% | nt
Cc1ccc(CCC(=O)NCc2ccccc2)o1 | 22% | 15% | 5µM* | 9% | 1
CCOc1ccc(CC(=O)NC2CC(=O)N(c3ccc(C)c(C)c3)C2)cc1 (stereo not given) | nt | nt | nt | 1% | nt
CCN(CC)S(=O)(=O)c1cccc(NC(=O)CCNC(=O)c2ccc([N+](=O)[O-])cc2)c1 | -4% | -3% | -42% | 2% | nt
CC(N=Cc1c(O)[nH]c(=O)[nH]c1=O)c1ccccc1 (stereo not given) | 3% | -14% | 10µM* | 0% | 0
Cc1cc2cc(CN3C(=O)c4ccccc4C3=O)ccc2n1C | -31% | -20% | ? | -14% | -15
OC(COCc1ccccc1)CN1CCN(Cc2ccc3c(c2)OCO3)CC1 (stereo not given) | -11% | -4% | -2% | -4% | nt
COc1cccc(CN(C)S(=O)(=O)c2ccccc2Br)c1 | -14% | 18% | nt | nt | nt
O=C(/C=C/c1ccco1)NC(=S)Nc1cc(-c2nc3ccccc3s2)ccc1Cl | -56% | 6% | 10µM* | ? | 3
CCOC(=O)c1ccc(NCCc2ccc(OC)c(OC)c2)c(N)c1 | 62% | ? | -20% | 1% | nt
COc1ccc(-c2nnc(SCc3nc4ccccc4c(=O)[nH]3)o2)cc1 | -4% | -7% | -3% | 8% | nt
Cc1c(C(=O)N2CCCC(C)(C(=O)NS(=O)(=O)C3CC3)C2)oc2ccccc12 (stereo not given) | nt | -1% | nt | nt | nt
CCSc1nnc([C@@H](N)Cc2c[nH]c3ccccc23)o1 | 1% | -1% | -9% | -1% | nt
Cc1ccc(Nc2nnc(SC/C(O)=C(\C#N)c3nc4ccccc4[nH]3)s2)c(C)c1 | -22% | 96% | 8% | -6% | nt
Cc1ncc(N=Nc2ccc(F)cc2)c(-c2ccc(Cl)cc2)n1 | 0.4µM* | -7% | 11% | 1% | nt
CCOC(=O)c1c(C)[nH]c(C(=O)/C(C#N)=C/c2ccc(OCC)cc2)c1C | -32% | -1% | 4µM* | -13% | -21
COc1ccc(N(CC(=O)NCCSc2ccccn2)S(=O)(=O)c2ccccc2)c(OC)c1 | 15% | -2% | -8% | 9% | nt
COc1ccc(/C=C/C(=O)N2CCN(c3ccccn3)CC2)c(OC)c1OC | 6% | -3% | 3% | -4% | nt
COc1ccc(NS(=O)(=O)c2ccc(OCC(=O)N3CCCC3)cc2)cc1 | 1% | 0% | ? | -12% | 4
CC1(C)S[C@@H]2[C@H](NC(=O)Cc3ccccc3)C(=O)N2[C@H]1C(=O)O | 1% | 25% | 3% | 2% | nt
SMILES | AmpC no deterg | AMA1-RON2 inh | NS1 inh | AmpC detergent | Flu NS1 inh
CCC(=O)Nc1ccc(C)cc1-c1nc2ccccc2n(CC(=O)Nc2ccccc2Cl)c1=O | nt | nt | nt | -3% | nt
CCSc1ccc(-c2nn(-c3ccccc3)cc2/C=C(/C#N)C(=O)NC)cc1 | -33% | 6% | 2% | ? | nt
O=C(NNc1nc(-c2ccccc2)cs1)c1ccco1 | -39% | 0% | 4µM* | -7% | 11
CCc1ccccc1NC(=S)/N=C(\N)Nc1nc(C)c2cc(C)ccc2n1 | -13% | 26% | ? | ? | -29
Cc1[nH]c2ccccc2c1/C=N/NC(=O)C1CC1(c1ccccc1)c1ccccc1 (stereo not given) | 11µM* | -17% | 8% | 0% | nt
O=c1[nH]c(=O)n2c(c1-c1ccccc1)OC(CBr)C2 (stereo not given) | nt | -10% | nt | nt | nt
CCCCNC(=O)C1(C)CCCCCN1Cc1cccc2c(OC)cc(C(=O)OCC)cc12 (stereo not given) | nt | -4% | nt | nt | nt
CCc1ccc(Nc2nnc(SCC(=O)Nc3cccc(S(=O)(=O)NC4=NCCCCC4)c3)s2)cc1 | -9% | 7% | 11µM* | ? | 12
